According to PubChem BioAssay AID485344 (National Center for Advancing Translational Sciences (NCATS), 2010):
Several values for one entry are separate records, joined by “and”; a condition that tells them apart may be missing. Identical values can stand only once. The campaign covered roughly 340,000 compounds. About 6,900 (2%) were called active. Cut-off read from the data, not from the text of the source: active = inhibition above about 30%; inactive = below that, where a call was filed. The entries come from a sample that favours actives as a whole.

Target: D(2) dopamine receptor (Homo sapiens) (UniProt P14416)
Sequence (P14416 whole entry, looked up): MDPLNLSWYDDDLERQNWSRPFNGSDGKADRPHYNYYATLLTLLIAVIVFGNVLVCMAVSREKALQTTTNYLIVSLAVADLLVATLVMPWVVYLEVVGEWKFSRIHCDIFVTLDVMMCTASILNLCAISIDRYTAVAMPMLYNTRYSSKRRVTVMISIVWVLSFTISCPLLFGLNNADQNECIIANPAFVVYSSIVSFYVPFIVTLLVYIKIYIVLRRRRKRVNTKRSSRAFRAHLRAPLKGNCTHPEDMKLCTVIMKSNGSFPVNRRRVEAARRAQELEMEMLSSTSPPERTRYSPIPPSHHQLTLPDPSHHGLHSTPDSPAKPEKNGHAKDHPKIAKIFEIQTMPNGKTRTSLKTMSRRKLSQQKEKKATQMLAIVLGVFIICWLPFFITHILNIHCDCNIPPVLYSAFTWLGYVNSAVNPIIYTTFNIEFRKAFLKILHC
Test: HTS Assay for Allosteric Antagonists of the Human D2 Dopamine Receptor: Primary Screen for Antagonists; note: 0% is about no effect
Conditions: HEK293 TREx D2 cells, calcium flux, dopamine EC80; at 10 µM; active compounds read high
Method in brief: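 Calcium mobilization kinetics were recorded at 1 s intervals in tetracycline-induced HEK293 T-REx D2 cells, first for 180 s after compound addition and then 180 s after EC80 dopamine.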

inhibition, active:
COc1ccccc1OCCNCC(O)COc1cccc2[nH]c3ccccc3c12 (stereo not given) 59.1% and 51.5%
O=C(NCCCN1CCOCC1)c1ccc([N+](=O)[O-])cc1[N+](=O)[O-] 48.1%
COc1cc2[nH]c(=O)n(Cc3ccc(C(=O)NC4CCN(Cc5ccccc5)CC4)cc3)c(=O)c2cc1OC 90.8%
Cc1ccc(S(=O)(=O)N(CC(O)CN2CCCCC2)c2cccc([N+](=O)[O-])c2)cc1 (stereo not given) 35.8%
CCCCN(CC(=O)NC(C)(C)C)C(=O)C(=O)Nc1ccc2c(c1)OCCO2 64.1%

inhibition, inactive:
CC(C)c1ccc(OCC(O)Cn2cnc3ccccc32)cc1 (stereo not given) 5.76%
CC(NC(=O)c1cc(-c2ccccc2)on1)c1ccccc1 (stereo not given) 11.6%
CCCn1nnnc1NCc1ccc(OC)cc1 -21.1%
CC1CCCN(C(=O)c2cc(-c3ccco3)nc3ccccc23)C1 (stereo not given) -3.9%
COc1ccc(CNC(=O)C(C)NCc2ccccc2Cl)cc1 (stereo not given) 2.26%
CCOC(=O)N1CCN(Cc2nc3cc(NC(=O)CC)ccc3n2CC)CC1 3.26%
CCCCn1c(N)c(N(CCC(C)C)C(=O)c2ccc(COc3ccccc3)o2)c(=O)[nH]c1=O -9.11%
CCN(CC)S(=O)(=O)c1ccc(OC)c(NC(=O)CCc2c(C)noc2C)c1 5.64%
COc1ccc(-c2nc3ccccc3c(=O)n2CCc2ccc(O)cc2)cc1 -13.4%
COc1ccc(CNC(=O)Cc2ccc(-c3ccccc3)cc2)cc1OC 20.3%
CC(C)C(=O)Nc1c2c(nn1-c1ccccc1)CSC2 7.83%
COc1ccc(OC)c(CNC(=O)C2CCCN(c3nc4ccccc4o3)C2)c1 (stereo not given) -3%
O=C(COc1coc(CN2CCN(c3ccccc3)CC2)cc1=O)Nc1ccccc1F 16.7%
CCN(CC(=O)Nc1ccc(OC)cc1)C(=O)CSCc1ccc(C)cc1 7.06%
OCCC#Cc1ccc(CN2CCN(Cc3ccsc3)C(CCO)C2)cc1 (stereo not given) 6.27%
CCN(CC)S(=O)(=O)c1ccc(N2CCOCC2)c(NC(=O)c2ccc(=O)n(C)n2)c1 -40.6%
CCn1cc(C(=O)NCc2ccc3c(c2)OCO3)c2cc(OC)c(OC)cc2c1=O -9.78%
CCCC(=O)Nc1ncnc2c1ncn2[C@@H]1O[C@@H]2OP(=O)(O)OC[C@H]2[C@H]1OC(=O)CCC -4.97%
Cc1ccc(-c2cc(C(=O)NC3CCN(Cc4ccccc4)CC3)c3ccccc3n2)cc1 -27.8%
CN(c1cccc(NC(=O)Nc2ccc(Cl)cc2)c1)S(C)(=O)=O 4.52%
